# In all, about 2,900 compounds were measured (“NF-kB SEAP reporter activity, fold change vs agonist alone”: median about 0.99, highest 2% from about 2.6 on). What follows is part of a selection rich in the highest values, with near analogues and random picks from the rest.
# Assays:
# RAW-Dual [1] = experiment: NF-kB SEAP reporter activity, fold change vs agonist alone; cytotoxicity flag (confluency mask): not cytotoxic; higher = enhanced NF-kB activity
# In short: (§1)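 Cytotoxic wells were those whose IncuCyte confluency was below 70% of agonist controls in both mask sets. The cells were RAW-Dual macrophages at 50,000 cells/well in DMEM on 384-well plates, dosed with 50 nL of library stock by pin tool, stimulated with a PRR agonist 1 h later, and kept at 37 °C, 5% CO2 for 20 hours. IRF and NF-κB reporter activity, as fold change over agonist-alone wells, came from supernatant read by QuantiLuc luminescence and QuantiBlue absorbance, respectively.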
# RAW-Dual [2] = experiment: NF-kB SEAP reporter activity, fold change vs agonist alone; higher = enhanced NF-kB activity
# In short: as §1
# RAW-Dual [3] = experiment: NF-kB SEAP reporter activity, fold change vs agonist alone; cytotoxicity flag (confluency mask): cytotoxic (confluency <70% of control); higher = enhanced NF-kB activity
# In short: as §1
# [4] = agonist: ODN 1826 (TLR9) 0.5 ug/mL
# [5] = agonist: Pam2CSK4 (TLR2/6) 0.1 ug/mL
# [6] = agonist: Pam3CSK4 (TLR2/1) 0.1 ug/mL
# [7] = library stock concentration (final ~1000-fold dilution): 10 mM, cytotoxicity flag (confluency mask): not cytotoxic, agonist: Imiquimod (TLR7) […]
# [8] = library stock concentration (final ~1000-fold dilution): 10 mM, cytotoxicity flag (confluency mask): not cytotoxic, agonist: MPLA (TLR4) […]
# [9] = library stock concentration (final ~1000-fold dilution): 10 mM water, cytotoxicity flag (confluency mask): not cytotoxic, agonist: Imiquimod (TLR7) […]
# [10] = library stock concentration (final ~1000-fold dilution): 10 mM water, cytotoxicity flag (confluency mask): not cytotoxic, agonist: MPLA (TLR4) […]
structure (smiles),measurement,setting,value
O=C(/C=C/c1ccc(O)c(O)c1)O[C@@H]1CC(O)(C(=O)O)C[C@@H](OC(=O)/C=C/c2ccc(O)c(O)c2)C1O (stereo partly specified) (library stock concentration (final ~1000-fold dilution): 10 mM),NF-kB SEAP reporter activity,RAW-Dual [1]; agonist: LPS (TLR4) 0.1 ug/mL,1.24
same,NF-kB SEAP reporter activity,RAW-Dual [1]; [4],1.04
same,NF-kB SEAP reporter activity,RAW-Dual [1]; [5],1.11
same,NF-kB SEAP reporter activity,RAW-Dual [1]; [6],1.18
O=C(/C=C/c1ccc(O)c(O)c1)O[C@@H]1CC(O)(C(=O)O)C[C@@H](OC(=O)/C=C/c2ccc(O)c(O)c2)C1O (stereo partly specified),NF-kB SEAP reporter activity,RAW-Dual [2]; [7],0.841
same,NF-kB SEAP reporter activity,RAW-Dual [2]; [8],1.01
CC(C)NC(=O)C1CCC(n2c(=NC(=O)c3ccc(F)cc3)[nH]c3ccc(CN4CCC(C(C)(C)O)CC4)cc32)CC1 (stereo unspecified),NF-kB SEAP reporter activity,RAW-Dual [2]; [7],1.44
same,NF-kB SEAP reporter activity,RAW-Dual [2]; [8],0.822
CC(C)NC(=O)C1CCC(n2c(=NC(=O)c3ccc(F)cc3)[nH]c3ccc(CN4CCC(C(C)(C)O)CC4)cc32)CC1 (stereo unspecified) (library stock concentration (final ~1000-fold dilution): 10 mM),NF-kB SEAP reporter activity,RAW-Dual [1]; agonist: LPS (TLR4) 0.1 ug/mL,1.17
same,NF-kB SEAP reporter activity,RAW-Dual [1]; [4],0.713
same,NF-kB SEAP reporter activity,RAW-Dual [1]; [5],1.24
same,NF-kB SEAP reporter activity,RAW-Dual [1]; [6],2.16
Cc1cc(Nc2cc(Cl)nc(Oc3ccc([N+](=O)[O-])cc3)n2)n[nH]1,NF-kB SEAP reporter activity,RAW-Dual [2]; [7],1.24
same,NF-kB SEAP reporter activity,RAW-Dual [2]; [8],2.16
Cc1cc(Nc2nc(NC(C)c3ccc(F)cc3)c(C#N)cc2F)n[nH]1 (stereo unspecified) (library stock concentration (final ~1000-fold dilution): 10 mM),NF-kB SEAP reporter activity,RAW-Dual [1]; agonist: LPS (TLR4) 0.1 ug/mL,1.87
same,NF-kB SEAP reporter activity,RAW-Dual [1]; [4],0.965
same,NF-kB SEAP reporter activity,RAW-Dual [1]; [5],1.44
same,NF-kB SEAP reporter activity,RAW-Dual [1]; [6],0.993
Cc1cc(Nc2cc(Cl)nc(Oc3ccc([N+](=O)[O-])cc3)n2)n[nH]1 (library stock concentration (final ~1000-fold dilution): 10 mM),NF-kB SEAP reporter activity,RAW-Dual [1]; agonist: LPS (TLR4) 0.1 ug/mL,3.28
same,NF-kB SEAP reporter activity,RAW-Dual [1]; [4],2.32
same,NF-kB SEAP reporter activity,RAW-Dual [1]; [5],1.82
same,NF-kB SEAP reporter activity,RAW-Dual [1]; [6],2.92
Cc1cc(Nc2nc(NC(C)c3ccc(F)cc3)c(C#N)cc2F)n[nH]1 (stereo unspecified),NF-kB SEAP reporter activity,RAW-Dual [2]; [7],1
same,NF-kB SEAP reporter activity,RAW-Dual [2]; [8],0.984
O=C(O)[C@H](O)Cc1ccc(O)c(O)c1 (library stock concentration (final ~1000-fold dilution): 10 mM water),NF-kB SEAP reporter activity,RAW-Dual [1]; agonist: LPS (TLR4) 0.1 ug/mL,1.19
same,NF-kB SEAP reporter activity,RAW-Dual [1]; [4],1.22
same,NF-kB SEAP reporter activity,RAW-Dual [1]; [5],1.1
same,NF-kB SEAP reporter activity,RAW-Dual [1]; [6],1
O=C(O)[C@H](O)Cc1ccc(O)c(O)c1,NF-kB SEAP reporter activity,RAW-Dual [2]; [9],0.919
same,NF-kB SEAP reporter activity,RAW-Dual [2]; [10],1.04
COc1nc2ccc(Br)cc2cc1C(c1ccccc1)C(O)(CCN(C)C)c1cccc2ccccc12 (stereo unspecified),NF-kB SEAP reporter activity,RAW-Dual [2]; [7],0.771
same,NF-kB SEAP reporter activity,RAW-Dual [2]; [8],0.783
COc1nc2ccc(Br)cc2cc1C(c1ccccc1)C(O)(CCN(C)C)c1cccc2ccccc12 (stereo unspecified) (library stock concentration (final ~1000-fold dilution): 10 mM),NF-kB SEAP reporter activity,RAW-Dual [1]; agonist: LPS (TLR4) 0.1 ug/mL,0.761
same,NF-kB SEAP reporter activity,RAW-Dual [1]; [4],0.86
same,NF-kB SEAP reporter activity,RAW-Dual [1]; [5],0.78
same,NF-kB SEAP reporter activity,RAW-Dual [1]; [6],0.531
NCC1OC(OC2C(CO)OC(OC3C(O)C(N)CC(N)C3OC3OC(CO)C(O)C(O)C3N)C2O)C(N)C(O)C1O.O=S(=O)(O)O (stereo unspecified) (library stock concentration (final ~1000-fold dilution): 10 mM water),NF-kB SEAP reporter activity,RAW-Dual [1]; agonist: LPS (TLR4) 0.1 ug/mL,1.05
same,NF-kB SEAP reporter activity,RAW-Dual [1]; [4],1.24
same,NF-kB SEAP reporter activity,RAW-Dual [1]; [5],1.27
same,NF-kB SEAP reporter activity,RAW-Dual [1]; [6],1.03
NCC1OC(OC2C(CO)OC(OC3C(O)C(N)CC(N)C3OC3OC(CO)C(O)C(O)C3N)C2O)C(N)C(O)C1O.O=S(=O)(O)O (stereo unspecified),NF-kB SEAP reporter activity,RAW-Dual [2]; [9],0.946
same,NF-kB SEAP reporter activity,RAW-Dual [2]; [10],1.03
CC(C)(C)NCC(O)COc1ccccc1C1CCCC1.CC(C)(C)NCC(O)COc1ccccc1C1CCCC1.O=S(=O)(O)O (stereo unspecified) (library stock concentration (final ~1000-fold dilution): 10 mM),NF-kB SEAP reporter activity,RAW-Dual [1]; agonist: LPS (TLR4) 0.1 ug/mL,0.844
same,NF-kB SEAP reporter activity,RAW-Dual [1]; [4],1.08
same,NF-kB SEAP reporter activity,RAW-Dual [1]; [5],0.857
same,NF-kB SEAP reporter activity,RAW-Dual [1]; [6],0.842
CC(C)(C)NCC(O)COc1ccccc1C1CCCC1.CC(C)(C)NCC(O)COc1ccccc1C1CCCC1.O=S(=O)(O)O (stereo unspecified),NF-kB SEAP reporter activity,RAW-Dual [2]; [7],1.29
same,NF-kB SEAP reporter activity,RAW-Dual [2]; [8],1.32
CN1CCc2c(c3ccccc3n2Cc2ccccc2)C1.CN1CCc2c(c3ccccc3n2Cc2ccccc2)C1.O=S(=O)(O)c1cccc2c(S(=O)(=O)O)cccc12,NF-kB SEAP reporter activity,"RAW-Dual [2]; library stock concentration (final ~1000-fold dilution): 2 mM, cytotoxicity flag (confluency mask): not cytotoxic, agonist: MPLA (TLR4) […]",1.15
CN1CCc2c(c3ccccc3n2Cc2ccc(C(=O)NO)cc2)C1 (library stock concentration (final ~1000-fold dilution): 10 mM),NF-kB SEAP reporter activity,RAW-Dual [1]; agonist: LPS (TLR4) 0.1 ug/mL,1.15
same,NF-kB SEAP reporter activity,RAW-Dual [1]; [4],1.21
same,NF-kB SEAP reporter activity,RAW-Dual [1]; [5],0.779
same,NF-kB SEAP reporter activity,RAW-Dual [1]; [6],1.15
CN1CCc2c(c3ccccc3n2Cc2ccccc2)C1.CN1CCc2c(c3ccccc3n2Cc2ccccc2)C1.O=S(=O)(O)c1cccc2c(S(=O)(=O)O)cccc12 (library stock concentration (final ~1000-fold dilution): 2 mM),NF-kB SEAP reporter activity,RAW-Dual [1]; agonist: LPS (TLR4) 0.1 ug/mL,1.29
same,NF-kB SEAP reporter activity,RAW-Dual [1]; [4],0.722
same,NF-kB SEAP reporter activity,RAW-Dual [1]; [5],0.952
same,NF-kB SEAP reporter activity,RAW-Dual [1]; [6],0.958
CN1CCc2c(c3ccccc3n2Cc2ccc(C(=O)NO)cc2)C1,NF-kB SEAP reporter activity,RAW-Dual [2]; [7],1
same,NF-kB SEAP reporter activity,RAW-Dual [2]; [8],1.11
CN1CCc2c(c3ccccc3n2Cc2ccc(C(=O)NO)cc2)C1.Cl (library stock concentration (final ~1000-fold dilution): 10 mM),NF-kB SEAP reporter activity,RAW-Dual [1]; agonist: LPS (TLR4) 0.1 ug/mL,5.1
same,NF-kB SEAP reporter activity,RAW-Dual [1]; [4],1.71
same,NF-kB SEAP reporter activity,RAW-Dual [1]; [5],1.08
same,NF-kB SEAP reporter activity,RAW-Dual [1]; [6],1.59
CN1CCc2c(c3ccccc3n2Cc2ccc(C(=O)NO)cc2)C1.Cl,NF-kB SEAP reporter activity,RAW-Dual [2]; [7],2.44
same,NF-kB SEAP reporter activity,RAW-Dual [2]; [8],2.55
CC(C)N(CCC(=O)c1ccc2ccccc2c1)Cc1ccccc1.Cl,NF-kB SEAP reporter activity,"RAW-Dual [2]; library stock concentration (final ~1000-fold dilution): 10 mM, cytotoxicity flag (confluency mask): cytotoxic (confluency <70% of control), agonist: Imiquimod (TLR7) […]",1.07
same,NF-kB SEAP reporter activity,"RAW-Dual [2]; library stock concentration (final ~1000-fold dilution): 10 mM, cytotoxicity flag (confluency mask): cytotoxic (confluency <70% of control), agonist: MPLA (TLR4) […]",0.507
CC(C)N(CCC(=O)c1ccc2ccccc2c1)Cc1ccccc1.Cl (library stock concentration (final ~1000-fold dilution): 10 mM),NF-kB SEAP reporter activity,RAW-Dual [3]; agonist: LPS (TLR4) 0.1 ug/mL,0.45
same,NF-kB SEAP reporter activity,RAW-Dual [3]; [4],0.518
same,NF-kB SEAP reporter activity,RAW-Dual [3]; [5],0.615
same,NF-kB SEAP reporter activity,RAW-Dual [3]; [6],0.442

# — the supplement of paper PMC10037445
